This note sets out measurements from PubChem BioAssay (NCI).

The nature of test [1]: NCI Yeast Anticancer Drug Screen. Data for the rad50 strain (AID 155).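 Note: 0% = growth of vehicle-only cultures of the same strain.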 The settings on record: S. cerevisiae rad50 strain growth inhibition, hits give high values. The method in brief: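 Compounds were tested on a yeast strain with an engineered DNA damage repair alteration; the reported value is growth inhibition normalised to vehicle treatment.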
A short description of test [2]: NCI Yeast Anticancer Drug Screen. Data for the mec2-1 strain (AID 157). To be noted: S. cerevisiae mec2-1 strain, hits give high values. The gist of the method:
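Strain: mec2-1 (DNA repair/cell cycle alteration). Compound exposure, then growth measured; inhibition expressed relative to vehicle.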

Test [3] in a line: NCI Yeast Anticancer Drug Screen. Data for the sgs1 mgt1 strain (AID 161).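 Note: 0% = growth of cultures given vehicle only.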 To be noted: S. cerevisiae sgs1 mgt1 strain, hits give high values. The gist of the method:
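Mutant yeast exposed to compound; growth scored against vehicle-only wells.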

The nature of test [4]: NCI Yeast Anticancer Drug Screen. Data for the cln2 rad14 strain (AID 165).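 Note: 0% = growth equal to vehicle treated cultures.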 The settings on record: S. cerevisiae cln2 rad14 strain, hits give high values. The method in brief: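 Compounds are applied to the cln2 rad14 yeast strain, and growth is then compared with that of vehicle-treated cultures to give inhibition.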
Test [5] is described as follows: NCI Yeast Anticancer Drug Screen. Data for the bub3 strain (AID 167). To be noted: S. cerevisiae bub3 mutant strain, hits give high values. The gist of the method: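 Growth of a checkpoint-deficient yeast mutant is measured after compound exposure. Values represent inhibition relative to vehicle.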
A short description of test [6]: NCI Yeast Anticancer Drug Screen. Data for the mlh1 rad18 strain (AID 175). The settings on record: S. cerevisiae mlh1 rad18 strain growth inhibition, hits give high values. The gist of the method: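 Read-out is yeast growth inhibition, calculated against vehicle-only controls. The compound was applied to a strain engineered with DNA damage repair alterations.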
[7] abbreviates: at 5.0 µM (retest, dose inferred, filed as 0.5).
[8] abbreviates: at 50.0 µM (retest, dose inferred, filed as 5.0).

This is part of a sample that, as a whole, favours compounds with a hit. Of some 79,000 tested, about 15% had one in any assay. Activity calls are given as the source filed them. Cut-off read from the data, not from the text of the source: active = growth inhibition above about 70%; inactive = the rest.

Regarding `O=c1c2ccccc2nc(-c2ccccc2)n1NC(=S)Nc1ccc(Cl)cc1[N+](=O)[O-]`, the growth inhibition in test [1] (setting [7]) was -3% (inactive); in test [1] (setting [8]), 17% (inactive); in test [1] (at 50.0 µM), 23.1% (inactive); in test [2] (setting [7]), -7% (inactive); in test [2] (setting [8]) it was 10% (inactive); in test [2] (at 50.0 µM), -1.6% (inactive). Besides, the growth inhibition in test [3] (setting [7]) is 4% (inactive); in test [3] (setting [8]) it was 15% (inactive); in test [3] (at 50.0 µM), 40.6% (inactive); in test [4] (setting [7]), 8% (inactive); in test [4] (setting [8]) it was 14% (inactive); in test [4] (at 50.0 µM) it was -29.4% (inactive). Also, the growth inhibition in test [5] (setting [7]) is -5% (inactive); in test [5] (setting [8]), 29% (inactive); in test [5] (at 50.0 µM), 71.4% (active); in test [6] (setting [7]), 2% (inactive); in test [6] (setting [8]), 10% (inactive); in test [6] (at 50.0 µM) it was 25.8% (inactive).

With `CCCCCCCCCc1cccc(N2C(N)=NC(N)=NC2(C)C)c1`, the growth inhibition in test [1] (setting [7]) was 99% (active); in test [1] (setting [8]), 88% (active); in test [1] (at 50.0 µM), 99.3% (active); in test [2] (setting [7]), 100% (active); in test [2] (setting [8]), 28% (inactive); in test [2] (at 50.0 µM) it was 99.6% (active). In addition, the growth inhibition in test [3] (setting [7]) was 99% (active); in test [3] (setting [8]), 42% (inactive); in test [3] (at 50.0 µM), 99.6% (active); in test [4] (setting [7]), 99% (active); in test [4] (setting [8]), 19% (inactive); in test [4] (at 50.0 µM), 99% (active). Besides, the growth inhibition in test [5] (setting [7]) was 98% (active); in test [5] (setting [8]), 12% (inactive); in test [5] (at 50.0 µM) it was 99.4% (active); in test [6] (setting [7]) it was 99% (active); in test [6] (setting [8]) it was 29% (inactive); in test [6] (at 50.0 µM) it was 99.4% (active).

For the molecule `COc1cc2c(c(-c3cn(C)c4ccccc34)c1OC)OCO2`, the growth inhibition in test [1] (setting [7]) is 4% (inactive); in test [1] (setting [8]), 24% (inactive); in test [1] (at 50.0 µM), 36.2% (inactive); in test [2] (setting [7]), 0% (inactive); in test [2] (setting [8]), 54% (inactive); in test [2] (at 50.0 µM), 15.3% (inactive). The growth inhibition in test [3] (setting [7]) is 4% (inactive); in test [3] (setting [8]) it was 59% (inactive); in test [3] (at 50.0 µM), 86% (active); in test [4] (setting [7]), -1% (inactive); in test [4] (setting [8]), 1% (inactive); in test [4] (at 50.0 µM), -30.6% (inactive). Also, the growth inhibition in test [5] (setting [7]) was 2% (inactive); in test [5] (setting [8]), 78% (active); in test [5] (at 50.0 µM), 84.5% (active); in test [6] (setting [7]) it was 0% (inactive); in test [6] (setting [8]), 35% (inactive); in test [6] (at 50.0 µM), 41.9% (inactive).

Take `O=C1C(c2ccc(Br)cc2)=[N+]([O-])c2ccccc21`: the growth inhibition in test [1] (setting [7]) was 9% (inactive); in test [1] (setting [8]), 94% (active); in test [1] (at 50.0 µM), 93.5% (active); in test [2] (setting [7]), 12% (inactive); in test [2] (setting [8]), 84% (active); in test [2] (at 50.0 µM), 87.3% (active). The growth inhibition in test [3] (setting [7]) is 10% (inactive); in test [3] (setting [8]), 94% (active); in test [3] (at 50.0 µM) it was 93.8% (active); in test [4] (setting [7]) it was -4% (inactive); in test [4] (setting [8]), 47% (inactive); in test [4] (at 50.0 µM) it was 85.5% (active). Further, the growth inhibition in test [5] (setting [7]) is 19% (inactive); in test [5] (setting [8]) it was 94% (active); in test [5] (at 50.0 µM), 96.4% (active); in test [6] (setting [7]), 11% (inactive); in test [6] (setting [8]), 91% (active); in test [6] (at 50.0 µM), 95.8% (active).

On to `COC(=O)/C=C(\Cl)C(=O)OC`, for which the growth inhibition in test [1] (setting [7]) was 8% (inactive); in test [1] (setting [8]) it was 84% (active); in test [1] (at 50.0 µM), 99.3% (active); in test [2] (setting [7]) it was 16% (inactive); in test [2] (setting [8]), 99% (active); in test [2] (at 50.0 µM) it was 99.7% (active). In addition, the growth inhibition in test [3] (setting [7]) was 5% (inactive); in test [3] (setting [8]), 98% (active); in test [3] (at 50.0 µM), 99.5% (active); in test [4] (setting [7]), 19% (inactive); in test [4] (setting [8]), 99% (active); in test [4] (at 50.0 µM), 97.5% (active). Also, the growth inhibition in test [5] (setting [7]) was 19% (inactive); in test [5] (setting [8]), 97% (active); in test [5] (at 50.0 µM), 99.5% (active); in test [6] (setting [7]), 7% (inactive); in test [6] (setting [8]), 98% (active); in test [6] (at 50.0 µM), 99.2% (active).
